Inconclusive results are not listed. Values without a mark were called inactive. Calls come from the whole dose curve; as a rule, active = well fitted inhibition curve with a large enough effect; inconclusive = small, poorly fitted or top-dose-only effect, or effect the other way; inactive = flat fitted curve, though single readings scatter.
biological target: ATP-dependent 6-phosphofructokinase (Trypanosoma brucei brucei) (UniProt O15648); assay: qHTS Assay to Find Inhibitors of T. brucei phosphofructokinase: hit validation (AID 492961);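 note: luminescence reports ADP formed as PFK phosphorylates fructose-6-phosphate with ATP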; conditions: T. brucei PFK, ADP-Glo luminescence; series mostly up to 51.4 µM; activity change, negative = inhibition: at the top concentration
In short: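 Inhibition of parasite PFK is measured as reduced ADP formation, quantified via luciferase after ATP depletion. Assay used 0.1 mM ATP, 0.5 mM F6P, 1.25 nM enzyme, 45 min incubation.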
% is set by controls: 0 for no effect and ±100 for the full control effect.

Sequence of ATP-dependent 6-phosphofructokinase (Trypanosoma brucei brucei) (O15648 whole entry, looked up): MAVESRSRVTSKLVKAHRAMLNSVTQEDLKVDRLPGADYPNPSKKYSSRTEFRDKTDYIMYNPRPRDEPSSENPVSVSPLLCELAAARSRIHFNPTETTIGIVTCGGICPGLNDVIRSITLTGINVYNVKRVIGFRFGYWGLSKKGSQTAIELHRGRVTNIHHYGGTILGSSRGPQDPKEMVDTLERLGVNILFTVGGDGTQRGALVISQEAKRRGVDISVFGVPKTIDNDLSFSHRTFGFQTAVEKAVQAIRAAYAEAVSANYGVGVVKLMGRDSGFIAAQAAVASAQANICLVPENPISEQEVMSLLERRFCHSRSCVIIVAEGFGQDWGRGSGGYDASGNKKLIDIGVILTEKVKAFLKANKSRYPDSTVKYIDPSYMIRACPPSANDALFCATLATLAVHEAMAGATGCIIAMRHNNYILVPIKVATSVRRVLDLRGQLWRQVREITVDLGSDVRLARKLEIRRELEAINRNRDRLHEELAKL

Structure (SMILES)	activity change, negative = inhibition
CC(C)(C)CC(C)(C)c1ccc(O)c(Cc2ccc(Cl)cc2Cl)c1	0%
COc1cccc(CCc2ccccc2OCC(CN(C)C)OC(=O)CCC(=O)O)c1 (stereo unspecified)	-0.804%
C[C@H]1[C@H](NC(=O)/C(=N/OC(C)(C)C(=O)O)c2csc(N)n2)C(=O)N1S(=O)(=O)O (stereo in doubt)	0.898% [at 24.3 µM]
c1ccc(CNCCNCc2ccccc2)cc1	-6%
Cc1c(C)n(CCN(C)C)c2ccc(C(=O)OCCN(C)C)cc12	2.02%
CCOc1ccc2nc3cc(N)ccc3c(N)c2c1	2.33%
CCCCCCc1ccc(O)cc1O	-0.345%
CCCCCCC[N+](CC)(CC)CCCCc1ccc(Cl)cc1	-4.84% [at 24.3 µM]
Nc1ccc(C(=O)O)cc1	9.57%
Cc1ccc(O)c2ncccc12	5.94%
CC(C)=CCC1C(=O)N(c2ccccc2)N(c2ccccc2)C1=O	12.4%
COc1ccc(/C=C/C(=O)c2ccc(OC)cc2OC)cc1	8.53%
CC(O)C(=O)O (stereo unspecified)	0%
C[C@@H]1C[C@H]2[C@@H]3CCC4=CC(=O)C=C[C@]4(C)[C@@]3(F)[C@@H](O)C[C@]2(C)[C@H]1C(=O)CO	-1.63%
COc1c(C)c2c(c(O)c1C/C=C(\C)CCC(=O)O)C(=O)OC2	2.45% [at 24.3 µM]
CC(=O)N(O)CCCCCNC(=O)CCC(=O)N(O)CCCCCNC(=O)CCC(=O)N(O)CCCCCN	-10.3% [at 24.3 µM]
CC(=O)c1ccc2c(c1)N(CCCN1CCC(CCO)CC1)c1ccccc1S2	-3.37% [at 24.3 µM]
CCCCCCCCCCCCCCCCOP(=O)([O-])OCC[N+](C)(C)C	8.38%
CCCOC(C(=O)OC1CCN(C)CC1)(c1ccccc1)c1ccccc1	5.65%
CCN1CCCC1=O	5.29%
OCc1ccccc1O	-0.845%
